Inconclusive results are not listed. Unmarked numbers belong to inactive results. The source made the active and inactive calls. Calls come from the whole dose curve; as a rule, active = well fitted inhibition curve with a large enough effect; inconclusive = small, poorly fitted or top-dose-only effect; inactive = flat fitted curve, though single readings scatter. Bridge positions count the residues as written; N and C are the ends. Square brackets hold non-standard residues; d marks the D form. Peptide text beside a SMILES is read from it. * marks the point of attachment. Octanoyl(6-Me) = CCC(C)CCCCC(=O)*; Dab = NCC[CH](N)C(=O)O
Potency is the fitted concentration of half-maximal effect.

The subject of this assay is CP203. Kind of assay: qHTS profiling for inhibitors of Plasmodium falciparum proliferation (AID 504749).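 For activity, negative = inhibition: 0% = DMSO vehicle and full inhibition = artemisinin control.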 Note: nearly all actives have a fitted effect of over 60% in size. As to conditions: P. falciparum in erythrocytes, SYBR Green DNA, 72 h; series mostly up to 28.7 µM; activity, negative = inhibition: at the top concentration. The text has this: NIH National Institute of Allergy and Infectious Diseases [NIAID] NIH Chemical Genomics Center [NCGC] MLPCN Grant: None Assay Provider: Xinzhuan Su, NIAID NCGC Assay Overview: Plasmodium falciparum is a virulent malarial parasite that kills 1-2 million people worldwide each year. Transmitted by mosquitoes, the sporozoite form of the parasite enters the blood stream to infect hepatocytes, where they become merozoites that infect red blood cells (erythrocytes). Within erythrocytes, merozoites begin a […] cycle of growth and division, after which the parasite is released to infect new red blood cells. Gametocytes, which form within erythrocytes as well, circulate in the bloodstream and are ingested by the mosquito, thereby completing the life cycle. To profile malarial isolates for differential chemical responses and to identify inhibitors of malarial growth, an assay that measures P. falciparum growth and replication within erythrocytes was employed. This assay uses a DNA binding fluorescent dye (SYBR Green) to detect parasite DNA following cell lysis. Because mature erythrocytes lack DNA, only Plasmodium-derived DNA is detected.
NCGC Assay Protocol Summary: The SYBR Green viability assay was adapted from a method described previously (Plouffe et al., 2008). For screening 3 ul culture medium was dispensed into 1536 well black clear bottom plates (Aurora Biotechnologies) using a Multidrop Combi (Thermo Fisher Scientific Inc.), 23 nL compounds in DMSO were added by a pin tool (Kalypsys), and 5 ul of erythrocytes infected with P. falciparum (0.3% parasitemia, 2.5% hematocrit final concentration) were added. The plates were incubated at 37 C in a humidified incubator in 5% CO2 for 72 h, and 2 ul lysis buffer (20 mM Tris HCl, 10 mM EDTA, 0.16% saponin, 1.6% triton X, 10X SYBR Green I supplied as 10,000X […] by Invitrogen) was added to each well. The plates were mixed for 25 sec with gentle shaking and incubated overnight at room temperature in the dark. The following morning, fluorescence intensity at 485(14) nm excitation and 535(25) nm emission wavelengths was measured on an EnVision (Perkin Elmer) plate reader. Plate reads were normalized relative to the control inhibitor (0.29 uM artemisinin) and vehicle (DMSO) wells present on each plate and then corrected by an algorithm using vehicle-only control plates at the beginning and end of the compound plate stack.
On the technique in general: qHTS replaces the single test concentration by a dilution series.
Regarding `CC(C)CN(C[C@@H](OP(=O)(O)O)[C@H](Cc1ccccc1)NC(=O)O[C@@H]1CCOC1)S(=O)(=O)c1ccc(N)cc1`, the “activity, negative = inhibition” value is 4.96%.

On to `C=C[C@]1(C)C[C@@H](OC(=O)CSCCN(CC)CC)[C@]2(C)C(C)CC[C@]3(CCC(=O)[C@H]32)[C@@H](C)[C@@H]1O` (stereo partly drawn), for which the Potency is 13.5 µM (active).

On to `CCN1/C(=C/C=C/C=C/c2sc3ccccc3[n+]2CC)Sc2ccccc21`, for which the Potency was 6.75 µM (active).

For `CN1CC[C@H](CN2c3ccccc3Sc3ccccc32)C1`, the Potency was 9.53 µM (active).

Take `CCC(C)n1ncn(-c2ccc(N3CCN(c4ccc(OCC5COC(Cn6cncn6)(c6ccc(Cl)cc6Cl)O5)cc4)CC3)cc2)c1=O` (stereo not drawn): the “activity, negative = inhibition” value was 0.861%.

Consider `O=NCc1ccc([N+](=O)[O-])o1`, for which the “activity, negative = inhibition” value is -5.93%.

On to `CC(=O)O[C@@]12CO[C@@H]1C[C@H](O)[C@@]1(C)C(=O)[C@H](O)C3=C(C)[C@@H](OC(=O)C(O)[C@@H](NC(=O)OC(C)(C)C)c4ccccc4)C[C@@](O)([C@@H](OC(=O)c4ccccc4)[C@H]21)C3(C)C` (stereo partly drawn), for which the Potency is 0.0536 µM (active).

With `CC(=O)OC1CC2CCC1(C)C2(C)C` (stereo not drawn), the “activity, negative = inhibition” value is 1.73%.

On to `NC1=NC(S)C2N=CN=C2N1` (stereo not drawn), for which the “activity, negative = inhibition” value was -4.77%.

Take `Cc1cc(CC(C)CC(C)(C)C)n(O)c(=O)c1` (stereo not drawn): the Potency was 3.38 µM (active).

Turning to `CO/N=C(/C(=O)N[C@@H]1C(=O)N2C(C(=O)O)=CCS[C@H]12)c1csc(N)n1`, the “activity, negative = inhibition” value was 5.05%.

Regarding `CC1CCC(C(C)C)C(OC(=O)c2ccccc2O)C1` (stereo not drawn), the “activity, negative = inhibition” value is 7.72%.

Consider `Nc1nc(Cl)nc2c1ncn2C1CC(O)C(CO)O1` (stereo not drawn), for which the “activity, negative = inhibition” value was -18.6%.

For `CN(C)CCCCCCN(C)C`, the “activity, negative = inhibition” value was -0.289%.

For `C/C=C\c1ccc(OC)cc1`, the “activity, negative = inhibition” value was 1.19%.

Consider `CCC(C)CCCCC(=O)NC(CCN)C(=O)NC(C(=O)NC(CCN)C(=O)NC1CCNC(=O)C(C(C)O)NC(=O)C(CCN)NC(=O)C(CCN)NC(=O)C(CC(C)C)NC(=O)C(Cc2ccccc2)NC(=O)C(CCN)NC1=O)C(C)O` (stereo not drawn) ({Octanoyl(6-Me)}-[Dab]T[Dab][Dab][Dab]FL[Dab][Dab]T; lactam 4-C; configuration not given here), for which the “activity, negative = inhibition” value was 11.3%.

As for `C1OCOCO1`, the “activity, negative = inhibition” value is -1.81%.

Regarding `CC1(C)S[C@@H]2[C@H](NC(=O)COc3ccccc3)C(=O)N2[C@H]1C(=O)O`, the “activity, negative = inhibition” value is 6.75%.

Source of the values: PubChem BioAssay (NCATS).
